# According to PubChem BioAssay (NCI):
# This is part of a sample that, as a whole, favours compounds with a hit. Of some 83,000 tested, about 20% had one in any assay.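 Plates (96-well) were seeded with cells, treated with compound at one concentration, and incubated for 48 hours before percent growth was determined.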 Calls of active or inactive are those of the source. Rule for the calls: active = growth percent below 10; inactive = the rest.
# Tested on: SK-MEL-28 melanoma
# Test: NCI-60 one-dose screen, 48 h (100 = growth as untreated, 0 = no growth, -100 = all killed)
# Details: 10 µM
row,SMILES,growth
1,CCOS(=O)(=O)c1c(C(C)C)cc(C(C)C)cc1C(C)C,96.5% (inactive)
2,CC(C)CCN(CCC(C)C)CC(=O)Nc1ccc(S(=O)(=O)c2ccc(NC(=O)CN(CCC(C)C)CCC(C)C)cc2)cc1,72.6% (inactive)
3,O=C(N/N=C/c1cc([N+](=O)[O-])ccc1O)c1cccc2ccccc12,50% (inactive)
4,COc1cc(Cc2cc(-c3ccccc3)n[nH]c2=O)cc(OC)c1OC,70% (inactive)
5,C1CN(CC2CCC(CN3CCOCC3)O2)CCO1 (stereo not given),105% (inactive)
6,Cc1cc(=O)n2nnc3cc(Cl)c(Cl)cc3n12,105% (inactive)
7,CC(=O)N[C@H](C(=O)N[C@@H](CCCNC(=N)N)C(=O)N[C@@H](CCCCN)C(=O)N[C@@H](CCCNC(=N)N)C(=O)N[C@]1(C)CCCCCC/C=C\CCC[C@@](C)(C(=O)N[C@@H](CCCNC(=N)N)C(=O)N[C@@H](CCC(=O)O)C(=O)N[C@@H](CC(C)C)C(=O)N[C@H](C(=O)N[C@@H](CCC(=O)O)C(N)=O)C(C)C)NC(=O)[C@H](CCC(N)=O)NC(=O)[C@H](CC(C)C)NC(=O)[C@H](CC(C)C)NC(=O)[C@H](CCCNC(=N)N)NC(=O)[C@H](CCCNC(=N)N)NC(=O)[C@H](CC(C)C)NC1=O)C(C)C,-29.7% (active)
8,Cc1ccc(/C=C2/C(=O)N(C)c3ccc(S(=O)(=O)Nc4ccc(C(C)(C)C)cc4)cc32)s1,81.8% (inactive)
9,CC(=O)[C@H]1CC[C@]2(C)[C@@H]1CC[C@@H]1[C@@]3(C)CC(CCC#N)(CCC#N)C(=O)C(C)(C)[C@@H]3CC[C@]12C,93.9% (inactive)
10,O=C(CCn1cnc2c(cc(-c3ccccc3)n2-c2ccccc2)c1=O)Nc1ccc(F)cc1,80.5% (inactive)
11,Cc1c(Cl)cccc1NC(=O)CN1CCOCC1,109% (inactive)
12,CC(C)(C)OC(=O)CN1CCc2c(sc3ncnc(N/N=C/c4cccc5ccccc45)c23)C1,50.1% (inactive)
13,CCn1c(SCc2ccc(C)cc2)nnc1-c1nn(-c2ccc(Cl)cc2Cl)c(-c2ccc(Cl)cc2)c1C,30.3% (inactive)
14,O=C(Nc1nc(-c2ccccc2)nc2c1sc(=S)n2-c1ccccc1)C(F)(F)F,104% (inactive)
15,Cc1c[nH]c(=O)n(Cc2nnc(CCC(=O)c3nc4ccccc4[nH]3)o2)c1=O,40.9% (inactive)
16,CCCCN(CCCC)C(=O)[C@H](CC)[C@@H]1CC[C@@H](C)[C@@H]([C@H](C)[C@@H](O)[C@@H](C)C(=O)[C@H](CC)C2O[C@]3(C=CC(=O)[C@]4(CC[C@@](C)([C@H]5CC[C@](O)(CC)[C@H](C)O5)O4)O3)[C@H](C)C[C@@H]2C)O1 (stereo not given in full),23.8% (inactive)
17,CCN(CC)CCOc1cccc2c1C(=O)c1ccccc1C2=O,111% (inactive)
18,COc1cc(OC)c2c(=O)c(O)c(-c3ccccc3)oc2c1,95.8% (inactive)
19,COc1ccc(-c2cc(-c3ccccc3)nc(SCCCC(=O)NO)n2)cc1,19.2% (inactive)
20,COc1cc(-c2nn(-c3ccc(NC(=O)NCCNS(=O)(=O)c4ccc(F)cc4)cc3)cc2-c2ccncc2)ccc1Cl,26.4% (inactive)

row,SMILES,growth
1,Cc1[nH]c2ccccc2c1/C=N/Nc1ncnc2sc3c(c12)CCN(CC(=O)OC(C)(C)C)C3,80.7% (inactive)
2,O=C1CSC(=S)N1/N=C/c1ccc(Cl)s1,107% (inactive)
3,O=C(CC(CC(=O)c1ccccc1)c1ccccc1O)c1ccccc1,101% (inactive)
4,CCOC(=O)c1cc(C(=O)c2cc(OC)cc(OC)c2)n2nc(C)ccc12,78.7% (inactive)
5,CCCc1cn(CC(=O)Nc2nc3ccccc3s2)nn1,103% (inactive)
6,CC(CN(C)C)Oc1ccc(OC(C)CN(C)C)c2c1C(=O)c1ccccc1C2=O (stereo not given),96% (inactive)
7,COc1cc(-c2nn(-c3cccc(NC(=O)NCCNC(=O)c4cccc(C(F)(F)F)c4)c3)cc2-c2ccncc2)ccc1Cl,57.6% (inactive)
8,Cc1ccc(NCCNCC(C)(C)O)c2c(=O)c3ccc(Cl)cc3sc12,-60% (active)
9,CNS(=O)(=O)Oc1ccc(-c2sc3cc(OS(=O)(=O)NC)ccc3c2C(=O)c2ccc(OCCN3CCCCC3)cc2)cc1,79.2% (inactive)
10,CN(C)CCOc1ccccc1NC1=C(Cl)C(=O)C(Nc2ccccc2OCCN(C)C)=C(Cl)C1=O,109% (inactive)
11,COc1cc(-c2nn(-c3cccc(NC(=O)CCNc4ccc(N5CCOCC5)cc4)c3)cc2-c2ccncc2)ccc1Cl,31.6% (inactive)
12,C=CCSC(CC)(CC)C(=O)NC,110% (inactive)
13,Cc1c(Cl)cccc1NC(=O)CCCl,108% (inactive)
14,CC(=O)C1N=NCC1c1ccccc1 (stereo not given),112% (inactive)
15,CCN(CC)CCOc1cccc2c1C(=O)c1cccc(OCCN(CC)CC)c1C2=O,82.5% (inactive)
16,CC(C)(C)OC(=O)CN1CCc2c(sc3ncnc(N/N=C/c4ccccc4Br)c23)C1,90.9% (inactive)
17,N#CCc1csc(Cc2ccccc2)n1,108% (inactive)
18,Clc1ccc(C2=NN=C3C(Cc4ccccc4)=Nc4ccccc4N3C2)cc1,83.4% (inactive)
19,CCN(CC)CC(=O)N(CC)c1ccc(C)c(Cl)c1,108% (inactive)
20,COc1cc(-c2csc(NC(=O)Nc3ccc(Cl)c(C(F)(F)F)c3)n2)cc(OC)c1OC,15.3% (inactive)
